About 83,000 compounds went through this panel and 20% of them were active in at least one assay; those are over-represented in the sample as a whole.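 Activity criterion: percent growth below 10, measured after cells in 96-well plates were exposed to a single compound concentration for 48 hours.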 Activity calls are given as the source filed them.

This assay relates to MDA-MB-468 breast. Nature of the assay: NCI-60 one-dose screen, 48 h (100 = growth as untreated, 0 = no growth, -100 = all killed). Conditions: 10 µM unless noted.
For the molecule `COc1ccc2[nH]cc(-c3nc(-c4c[nH]c5ccncc45)cs3)c2c1`, the growth is -33.9% (active).

Consider `C/C=C/C/C=C/[C@H](C)C[C@H](O)[C@@H]1C[C@@H]2O[C@H]2/C=C/[C@@H]2OC(C)(C)O[C@H]2/C=C/C[C@H](C)CC(=O)O1`, for which the growth is 59.8% (inactive).

With `CC1=C(C(=O)Nc2ccc(F)cc2)C(c2ccc(Cl)cc2)C2=C(CC(C)(C)CC2=O)N1` (stereo not drawn), the growth was 89.4% (inactive).

With `C=C1CC[C@@H]2[C@](C)(CO)[C@H](O)CC[C@@]2(C)[C@@H]1C/C(O)=C1\CCOC1=O`, the growth was 90.8% (inactive).

With `O=C(CCCCCCCn1cc(-c2cccnc2)nn1)Nc1ccccc1-c1ccccc1`, the growth was 48.2% (inactive).

As to `Cc1nn(-c2ccccc2)c2nc(Cl)c(/C=C/C(=O)c3ccccc3)c(-c3ccccc3)c12`, the growth is 105% (inactive).

For `O=C(Nc1ccccc1)NS(=O)(=O)c1c[nH]c(=S)[nH]c1=O`, the growth is 112% (inactive).

For `COc1cc(NC(C)CCCN)c2nc(C)ccc2c1Oc1ccc(F)cc1` (stereo not drawn), the growth is 57.3% (inactive).

The values above are taken from PubChem BioAssay (NCI).
